From PubChem BioAssay (EPA / NIEHS)
Calls of active or inactive are those of the source. How the source made its calls: active means hit-call score of the fitted dose curve at least 0.9, where 1 is the maximum; inactive means score below 0.9.

Legend:
Details in all cases: mRNA level, 48 h; actives raise or lower the signal
[1] = read-out: Glutamate-cysteine ligase regulatory (GCLM), GCLM (gene 2730); experiment: LTEA_HepaRG_GCLM: Life Technologies and Expression Analysis (LTEA) Assay for Glutamate-cysteine ligase regulatory (GCLM) using HepaRG (AID 2283500)
Procedure, shortened: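 HepaRG, 48 h dosing, 100 uM top, half-log x8, 0.5% DMSO vehicle. Readout: GCLM mRNA by TaqMan qRT-PCR, housekeeping-normalized (ACTB/GAPDH/POLR2A). Curves fit bidirectionally vs DMSO baseline.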

[2] = read-out: Glutathione S-transferase M3 (GSTM3), GSTM3 (gene 2947); experiment: LTEA_HepaRG_GSTM3: Life Technologies and Expression Analysis (LTEA) Assay for Glutathione S-transferase M3 (GSTM3) using HepaRG (AID 2283501)
Procedure, shortened: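 Differentiated human HepaRG cells were exposed in duplicate for 48 h in serum-free induction medium, 8 points from 100 uM top in half-log steps, 0.5% DMSO. GSTM3 mRNA was measured by TaqMan qRT-PCR, normalized to ACTB, GAPDH and POLR2A; bidirectional fit versus DMSO.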

[3] = read-out: Heat shock 70 kDa protein 1 (HSPA1A), gene 3303; experiment: LTEA_HepaRG_HSPA1A: Life Technologies and Expression Analysis (LTEA) Assay for Heat shock 70 kDa protein 1 (HSPA1A) using HepaRG (AID 2283502)
Procedure, shortened: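 HepaRG, 48 h exposure, 8-pt half-log CRC from 100 uM in 0.5% DMSO, duplicates. Readout: TaqMan qRT-PCR of HSPA1A mRNA, housekeeping-normalized (ACTB/GAPDH/POLR2A). Bidirectional fit vs 0.5% DMSO baseline.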

[4] = read-out: Hypoxia-inducible factor 1-alpha (Homo sapiens) (UniProt Q16665); experiment: LTEA_HepaRG_HIF1A: Life Technologies and Expression Analysis (LTEA) Assay for Hypoxia-inducible factor 1 (HIF1A) Trancription factor using HepaRG (AID 2283503)
Procedure, shortened: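 Gain- or loss-of-signal HIF1A mRNA changes are fitted against a DMSO baseline. HepaRG cultures receive eight concentrations, highest 100 uM, for 48 h in serum-free induction medium with 0.5% DMSO.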

[5] = read-out: 3-Hydroxy-3-Methylglutaryl-CoA Synthase 2 (HMGCS2), HMGCS2 (gene 3158); experiment: LTEA_HepaRG_HMGCS2: Life Technologies and Expression Analysis (LTEA) Assay for 3-Hydroxy-3-Methylglutaryl-CoA Synthase 2 (HMGCS2) using HepaRG (AID 2283504)
Procedure, shortened: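 Human HepaRG cells in serum-free induction medium were exposed in duplicate for 48 h to 8-point half-log series from 100 uM top in 0.5% DMSO. HMGCS2 mRNA measured by TaqMan qRT-PCR, normalised to ACTB, GAPDH, POLR2A; bidirectional fit versus DMSO.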

HGF (gene 3082) = experiment: LTEA_HepaRG_HGF: Life Technologies and Expression Analysis (LTEA) Assay for Hepatocyte Growth Facto (HGF) using HepaRG (AID 2283505)
Procedure, shortened: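 Differentiated HepaRG cells in serum-free induction medium exposed 48 h in duplicate, 8 half-log concentrations from 100 uM in 0.5% DMSO. HGF mRNA by qRT-PCR, normalised to ACTB, GAPDH, POLR2A; bidirectional fitting.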

[6] = read-out: Insulin Like Growth Factor 1 (IGF1), IGF1 (gene 3479); experiment: LTEA_HepaRG_IGF1: Life Technologies and Expression Analysis (LTEA) Assay for Insulin Like Growth Factor 1 (IGF1) using HepaRG (AID 2283506)
Procedure, shortened: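 qRT-PCR readout of IGF1 mRNA, normalized to three housekeeping genes, after 48 h chemical exposure of HepaRG cells. Concentrations: 8-point half-log series, top 100 uM, 0.5% DMSO vehicle. Gain or loss fitted against DMSO baseline.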

[7] = read-out: Intercellular Adhesion Molecule 1 (ICAM1), ICAM1 (gene 3383); experiment: LTEA_HepaRG_ICAM1: Life Technologies and Expression Analysis (LTEA) Assay for Intercellular Adhesion Molecule 1 (ICAM1) using HepaRG (AID 2283507)
Procedure, shortened: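 Differentiated human HepaRG cells in serum-free induction medium exposed 48 h in duplicate to 8 half-log concentrations (top 100 uM, 0.5% DMSO). ICAM1 mRNA quantified by TaqMan qRT-PCR, normalized to ACTB, GAPDH and POLR2A; bidirectional fitting versus DMSO.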

[8] = read-out: Insulin-like growth factor-binding protein 1 (IGFBP1), IGFBP1 (gene 3484); experiment: LTEA_HepaRG_IGFBP1: Life Technologies and Expression Analysis (LTEA) Assay for Insulin-like growth factor-binding protein 1 (IGFBP1) using HepaRG (AID 2283508)
Procedure, shortened: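 HepaRG cells, plated 48 h then switched to serum-free induction medium, exposed in duplicate for 48 h to 8-point half-log series from 100 uM in 0.5% DMSO. mRNA measured by qRT-PCR, normalized to ACTB/GAPDH/POLR2A; bidirectional fit versus DMSO.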

[9] = read-out: Interleukin 6 (IL6), IL6 (gene 3569); experiment: LTEA_HepaRG_IL6: Life Technologies and Expression Analysis (LTEA) Assay for Interleukin 6 (IL6) using HepaRG (AID 2283509)
Procedure, shortened: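 qRT-PCR read-out of IL6 transcript, normalized to three housekeeping genes, after 48 h chemical exposure of HepaRG cells; 8-point half-log series, top 100 uM, 0.5% DMSO vehicle. Bidirectional curve fitting against DMSO baseline.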

[10] = read-out: Interleukin 6 Receptor (IL6R), IL6R (gene 3570); experiment: LTEA_HepaRG_IL6R: Life Technologies and Expression Analysis (LTEA) Assay for Interleukin 6 Receptor (IL6R) using HepaRG (AID 2283510)
Procedure, shortened: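 HepaRG, 48 h exposure, 8-pt half-log series, top 100 uM, 0.5% DMSO vehicle, duplicates. Read-out: TaqMan qRT-PCR of IL6R transcript, housekeeping-gene normalized. Gain or loss fitted relative to DMSO baseline.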

[11] = read-out: Potassium channel subfamily K member 1 (KCNK1), KCNK1 (gene 3775); experiment: LTEA_HepaRG_KCNK1: Life Technologies and Expression Analysis (LTEA) Assay for Potassium channel subfamily K member 1 (KCNK1) using HepaRG (AID 2283511)
Procedure, shortened: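 HepaRG, 48 h exposure, 8-pt half-log series top 100 uM, 0.5% DMSO vehicle, duplicates. Readout: KCNK1 transcript by qRT-PCR (Fluidigm array), housekeeping-normalized; bidirectional curve fit relative to DMSO baseline.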

[12] = read-out: Keratin 19 (KRT19), KRT19 (gene 3880); experiment: LTEA_HepaRG_KRT19: Life Technologies and Expression Analysis (LTEA) Assay for Keratin 19 (KRT19) using HepaRG (AID 2283512)
Procedure, shortened: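 Differentiated HepaRG cells in serum-free induction medium, exposed 48 h in duplicate to 8 half-log concentrations up to 100 uM in 0.5% DMSO. KRT19 mRNA by qRT-PCR, normalized to ACTB, GAPDH, POLR2A; bidirectional fit vs DMSO.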

[13] = read-out: JUN Transcription Factor, JUN (gene 3725); experiment: LTEA_HepaRG_JUN: Life Technologies and Expression Analysis (LTEA) Assay for JUN Transcription Factor using HepaRG (AID 2283513)
Procedure, shortened: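 HepaRG, 48 h exposure, 8-pt half-log series top 100 uM, 0.5% DMSO, duplicate. JUN mRNA by qRT-PCR (Fluidigm), housekeeping-normalized (ACTB/GAPDH/POLR2A); bidirectional curve fit vs DMSO baseline.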

[14] = read-out: Lipase C (LIPC), LIPC (gene 3990); experiment: LTEA_HepaRG_LIPC: Life Technologies and Expression Analysis (LTEA) Assay for Lipase C (LIPC) using HepaRG (AID 2283514)
Procedure, shortened: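 HepaRG, 48 h exposure, 8-pt half-log series from 100 uM in 0.5% DMSO, duplicates. Readout: LIPC mRNA by Fluidigm qRT-PCR, housekeeping-normalized (ACTB/GAPDH/POLR2A). Gain or loss fitted bidirectionally against DMSO baseline.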

[15] = read-out: Lipoprotein lipase (LPL), LPL (gene 4023); experiment: LTEA_HepaRG_LPL: Life Technologies and Expression Analysis (LTEA) Assay for Lipoprotein lipase (LPL) using HepaRG (AID 2283515)
Procedure, shortened: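 HepaRG, 48 h exposure, 8-pt half-log dilutions from 100 uM, 0.5% DMSO vehicle, duplicates; qRT-PCR (Fluidigm array) of LPL mRNA vs housekeeping genes; bidirectional curve fit relative to DMSO baseline.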

[16] = read-out: MicroRNA 122 (MIR122), gene 406906; experiment: LTEA_HepaRG_MIR122: Life Technologies and Expression Analysis (LTEA) Assay for MicroRNA 122 (MIR122) using HepaRG (AID 2283516); further: the transcript read is the microRNA miR-122
Procedure, shortened: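 qRT-PCR read-out (TaqMan, Fluidigm array), normalized to three housekeeping genes; HepaRG cells dosed 48 h at 8 concentrations up to 100 uM in 0.5% DMSO, duplicate; gain or loss fitted against DMSO baseline.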

[17] = read-out: matrix metalloproteinase-10 (MMP10), MMP10 (gene 4319); experiment: LTEA_HepaRG_MMP10: Life Technologies and Expression Analysis (LTEA) Assay for matrix metalloproteinase-10 (MMP10) using HepaRG (AID 2283517)
Procedure, shortened: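 Transcript levels come from Fluidigm qRT-PCR normalized to three housekeeping genes, with curves fitted bidirectionally against 0.5% DMSO. Human HepaRG cells were dosed for 48 hours at concentrations up to 100 uM.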

MYC, MYC (gene 4609) = experiment: LTEA_HepaRG_MYC: Life Technologies and Expression Analysis (LTEA) Assay for MYC using HepaRG (AID 2283518)
Procedure, shortened: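 Differentiated HepaRG cells exposed 48 h in serum-free induction medium to 8 concentrations (top 100 uM, half-log steps; 0.5% DMSO), duplicate. MYC mRNA measured by Fluidigm qRT-PCR, normalized to ACTB, GAPDH, POLR2A; bidirectional fit versus DMSO.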

[18] = read-out: matrix metalloproteinase-3 (MMP3), MMP3 (gene 4314); experiment: LTEA_HepaRG_MMP3: Life Technologies and Expression Analysis (LTEA) Assay for matrix metalloproteinase-3 (MMP3) using HepaRG (AID 2283519)
Procedure, shortened: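 qRT-PCR read-out of MMP3 mRNA (normalised to three housekeeping genes) in HepaRG liver cells after 48 h chemical exposure; 8-point half-log series, top 100 uM, 0.5% DMSO vehicle. Bidirectional curve fitting against DMSO baseline.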

Measured: AC50

Hypoxia-inducible factor 1-alpha (Homo sapiens), sequence (Q16665 whole entry, looked up): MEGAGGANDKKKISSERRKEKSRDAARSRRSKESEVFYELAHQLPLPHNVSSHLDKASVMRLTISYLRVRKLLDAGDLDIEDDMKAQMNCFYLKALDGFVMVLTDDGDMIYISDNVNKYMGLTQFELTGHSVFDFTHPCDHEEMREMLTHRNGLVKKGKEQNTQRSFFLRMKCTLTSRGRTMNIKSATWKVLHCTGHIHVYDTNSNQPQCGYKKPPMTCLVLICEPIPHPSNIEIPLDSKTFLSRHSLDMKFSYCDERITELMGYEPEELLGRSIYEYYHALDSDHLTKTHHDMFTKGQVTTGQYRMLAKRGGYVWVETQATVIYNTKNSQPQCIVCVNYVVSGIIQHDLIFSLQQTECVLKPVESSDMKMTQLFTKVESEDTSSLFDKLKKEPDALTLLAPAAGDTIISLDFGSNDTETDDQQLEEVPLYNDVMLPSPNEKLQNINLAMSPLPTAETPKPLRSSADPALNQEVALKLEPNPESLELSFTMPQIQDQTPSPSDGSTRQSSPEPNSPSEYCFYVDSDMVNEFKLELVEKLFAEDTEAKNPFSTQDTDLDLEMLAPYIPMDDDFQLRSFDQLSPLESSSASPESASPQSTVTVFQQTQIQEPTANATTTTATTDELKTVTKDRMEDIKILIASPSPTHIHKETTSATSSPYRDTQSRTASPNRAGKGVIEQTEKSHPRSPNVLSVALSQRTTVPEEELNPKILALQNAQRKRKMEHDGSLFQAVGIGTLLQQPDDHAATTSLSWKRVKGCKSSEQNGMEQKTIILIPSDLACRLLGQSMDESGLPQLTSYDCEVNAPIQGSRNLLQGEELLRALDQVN

CO/N=C(/C1=NOCCO1)c1ccccc1Oc1ncnc(Oc2ccccc2Cl)c1F
inactive: [2] | [3] | [4] | HGF (gene 3082) | [10] | [11] | [13]
active: [1] 19.5 µM | [5] 21.9 µM | [6] 10.6 µM | [7] 29.4 µM | [8] 20.3 µM | [9] 28.4 µM | [12] 13.3 µM | [14] 30.1 µM | [15] 23.2 µM | [16] 26.4 µM | [17] 50 µM | MYC, MYC (gene 4609) 29.9 µM | [18] 50 µM

Cc1cc(C)nc(Nc2ccccc2)n1
active: [12] 18.7 µM
inactive: all other assays above

Nc1c(Cl)c(F)nc(OCC(=O)O)c1Cl
inactive: all assays above

CC(C)=CC1C(C(=O)OCc2coc(Cc3ccccc3)c2)C1(C)C (stereo not given)
inactive: all assays above

CCCN(CC)CC1COC2(CCC(C(C)(C)C)CC2)O1 (stereo not given)
inactive: all assays above

N#Cc1c[nH]cc1-c1cccc2c1OC(F)(F)O2
active: [1] 93.2 µM | [2] 50 µM | [4] 83.4 µM | [5] 79.3 µM | [8] 69 µM | [10] 19.6 µM | [12] 23.9 µM | [14] 46.7 µM | [15] 7.8 µM | MYC, MYC (gene 4609) 80.3 µM
inactive: all other assays above

CCCCOCN(C(=O)CCl)c1c(CC)cccc1CC
active: [6] 50 µM
inactive: all other assays above

CCSC(=O)N1CCCCCC1
inactive: all assays above

N#CN=C1SCCN1Cc1ccc(Cl)nc1
inactive: all assays above
